Source: PubChem BioAssay (NCATS)
Results filed as inconclusive are left out. Entries that show only a call come without a potency. Calls of active or inactive are those of the source. Unless noted, the call rests on the fitted dose curve; in most records, active means well fitted curve in the direction sought with a large enough effect in the repeat runs; inconclusive means weak or mixed curves; inactive means no such curve, though single readings can be large; an effect the other way counts as inactive or inconclusive.

Key:
[1] = molecular target: Cytochrome P450 2C9 (Homo sapiens) (UniProt P11712); assay: Cytochrome P450 family 2 subfamily C member 9 (CYP2C9) small molecule antagonists: luciferase biochemical (cell-free) qHTS assay (AID 1645842); conditions: P450-Glo CYP2C9 enzyme assay, luciferin luminescence; series mostly up to 57.4 µM; further: nearly all actives have a fitted effect of over 55% in size; further: potency means the concentration at half of the fitted maximal effect
Chain of Cytochrome P450 2C9 (Homo sapiens) (P11712 whole entry, looked up): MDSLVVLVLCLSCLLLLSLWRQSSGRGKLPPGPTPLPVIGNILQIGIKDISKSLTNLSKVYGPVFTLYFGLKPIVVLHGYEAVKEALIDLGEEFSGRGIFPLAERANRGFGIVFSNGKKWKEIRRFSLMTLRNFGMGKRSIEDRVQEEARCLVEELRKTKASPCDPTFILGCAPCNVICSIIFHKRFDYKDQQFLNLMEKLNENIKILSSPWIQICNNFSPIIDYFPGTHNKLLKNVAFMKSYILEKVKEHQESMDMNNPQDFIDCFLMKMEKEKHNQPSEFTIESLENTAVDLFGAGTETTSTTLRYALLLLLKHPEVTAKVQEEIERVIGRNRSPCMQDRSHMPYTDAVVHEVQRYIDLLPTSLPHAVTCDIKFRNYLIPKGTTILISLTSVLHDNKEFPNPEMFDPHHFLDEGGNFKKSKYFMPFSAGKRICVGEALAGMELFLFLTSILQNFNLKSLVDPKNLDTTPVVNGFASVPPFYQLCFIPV
Method in brief: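 Luminescence, after 20 min with luciferin detection reagent, reflected CYP2C9 turnover during a 1 h NADPH-driven reaction at 37C. Enzyme-substrate mix contained 0.4% bovine serum albumin and was preincubated with compound 10 min at room temperature.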

[2] = Cytotoxicity counterscreen for inhibitors of SARS-CoV-2 cell entry (AID 1645845; calls by dose curve; further: nearly all actives have a fitted effect of over 50% in size; further: potency means the concentration at half of the fitted maximal effect); conditions: cell viability (SARS-CoV-2 entry assay cells); series mostly up to 57.1 µM
Method in brief: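 48 h compound treatment (after 1 h preincubation), HEK293-ACE2 cells, 37 C/5% CO2; ATP luminescence endpoint; normalized to cell wells and media blanks.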

[3] = Primary qHTS to identify inhibitors of SARS-CoV-2 cell entry (AID 1645846; calls by dose curve; further: nearly all actives have a fitted effect of over 45% in size); conditions: SARS-CoV-2 pseudovirus cell entry assay, luminescence; activity change, negative = inhibition: at 57.1 µM (top of the series) unless noted; series mostly up to 57.1 µM
Method in brief: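 Data are normalized to wells receiving SARS-CoV-2-S pseudoparticles and those given bald particles. Entry signal was luciferase luminescence in stable hACE2 Expi293F cells, 48 hr post-infection, after 1 hr compound pretreatment.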

[4] = molecular target: Cytochrome P450 2D6 (Homo sapiens) (UniProt P10635); assay: Cytochrome P450 family 2 subfamily D member 6 (CYP2D6) small molecule antagonists: luciferase biochemical (cell-free) qHTS assay (AID 1645840); conditions: P450-Glo CYP2D6 enzyme, luciferin luminescence, 1 h; series mostly up to 57.4 µM; further: nearly all actives have a fitted effect of over 55% in size; further: potency means the concentration at half of the fitted maximal effect
Chain of Cytochrome P450 2D6 (Homo sapiens) (P10635 whole entry, looked up): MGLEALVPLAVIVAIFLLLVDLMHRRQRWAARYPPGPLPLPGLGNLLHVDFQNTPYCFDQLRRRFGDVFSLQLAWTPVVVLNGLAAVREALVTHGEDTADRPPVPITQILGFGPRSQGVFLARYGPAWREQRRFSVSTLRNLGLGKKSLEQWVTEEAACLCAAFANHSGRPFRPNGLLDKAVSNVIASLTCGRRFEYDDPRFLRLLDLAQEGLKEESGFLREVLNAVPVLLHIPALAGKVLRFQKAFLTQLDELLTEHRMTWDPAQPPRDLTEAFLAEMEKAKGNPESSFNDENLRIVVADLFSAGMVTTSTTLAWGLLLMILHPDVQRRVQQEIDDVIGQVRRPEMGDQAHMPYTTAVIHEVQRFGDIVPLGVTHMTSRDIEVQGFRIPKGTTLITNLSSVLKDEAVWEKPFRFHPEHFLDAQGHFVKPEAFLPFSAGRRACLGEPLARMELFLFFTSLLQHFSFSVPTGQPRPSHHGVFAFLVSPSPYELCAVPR
Method in brief: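 P450-Glo luminescent screen: recombinant CYP2D6 enzyme–proluciferin substrate mix preincubated with compound 10 min at room temperature, then NADPH regeneration added for 1 h at room temperature. Detection reagent added for 20 min; luciferin light read as relative luminescence units.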

[5] = molecular target: N-terminal Xaa-Pro-Lys N-methyltransferase 1 (Homo sapiens) (UniProt Q9BV86); assay: Confirmatory qHTS for Inhibitors of N-terminal methyltransferase 1 (NTMT1): MTaseGlo Assay (AID 1645874; active means well fitted curve in the direction sought with a large enough effect; an effect the other way counts as inactive or inconclusive; further: potency means the concentration at half of the fitted maximal effect; nearly all actives have a fitted effect of over 65% in size); conditions: NTMT1 enzyme, MTase-Glo SAH luminescence; series mostly up to 204 µM
Chain of N-terminal Xaa-Pro-Lys N-methyltransferase 1 (Homo sapiens) (Q9BV86 whole entry, looked up): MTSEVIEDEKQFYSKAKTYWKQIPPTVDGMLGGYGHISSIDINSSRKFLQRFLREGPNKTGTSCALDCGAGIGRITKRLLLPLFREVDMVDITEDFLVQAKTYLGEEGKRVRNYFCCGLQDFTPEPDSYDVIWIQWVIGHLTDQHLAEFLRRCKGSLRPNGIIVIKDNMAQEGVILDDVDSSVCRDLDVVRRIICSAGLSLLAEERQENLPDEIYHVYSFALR
Method in brief: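 Luminescent MTase-Glo read-out of SAH. 125 nM NTMT1, 100 uM SAM, 1 uM SPKRIA substrate, 30 min RT reaction after 15 min compound preincubation. Normalized to no-enzyme and DMSO controls; Hill fit.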

[6] = molecular target: Cytochrome P450 3A4 (Homo sapiens) (UniProt P08684); assay: Cytochrome P450 family 3 subfamily A member 4 (CYP3A4) small molecule antagonists: luciferase qHTS assay (AID 1645841); conditions: P450-Glo CYP3A4 enzyme assay, luciferin luminescence; series mostly up to 57.4 µM; further: nearly all actives have a fitted effect of over 45% in size
Chain of Cytochrome P450 3A4 (Homo sapiens) (P08684 whole entry, looked up): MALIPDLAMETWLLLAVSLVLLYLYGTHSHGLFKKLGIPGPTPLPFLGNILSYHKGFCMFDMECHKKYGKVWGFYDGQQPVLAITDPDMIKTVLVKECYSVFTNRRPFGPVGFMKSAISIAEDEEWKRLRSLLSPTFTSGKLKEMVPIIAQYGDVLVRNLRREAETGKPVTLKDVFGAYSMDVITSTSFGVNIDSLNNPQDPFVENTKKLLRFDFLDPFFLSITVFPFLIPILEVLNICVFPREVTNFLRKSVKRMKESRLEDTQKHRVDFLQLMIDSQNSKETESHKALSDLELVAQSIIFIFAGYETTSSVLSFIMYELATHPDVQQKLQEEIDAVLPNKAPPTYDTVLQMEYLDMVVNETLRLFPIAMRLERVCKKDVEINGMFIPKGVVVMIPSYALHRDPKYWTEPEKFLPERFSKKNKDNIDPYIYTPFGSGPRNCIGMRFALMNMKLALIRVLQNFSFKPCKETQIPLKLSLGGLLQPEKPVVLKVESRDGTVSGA
Method in brief: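 Luminescent CYP3A4 activity readout: compounds plus enzyme-substrate mix 10 min at room temperature, reaction started with NADPH regenerating system for 1 h, stopped with detection reagent, read after 20 min. Ketoconazole served as control.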

## Nc1ccccc1C(=O)OCC(O)CO (stereo not drawn)
[1]
  Potency: inactive
[2]
  Potency: inactive
[3]
  activity change, negative = inhibition: -1.98%

## O=c1n(Cl)c(=O)n(Cl)c(=O)n1Cl
[4]
  Potency: inactive
[1]
  Potency: inactive
[2]
  Potency: inactive
[3]
  activity change, negative = inhibition: 1.05%

## O=c1[nH]c2ccccc2n1CCCN1CCN(C(c2ccccc2)c2ccccc2)CC1
[2]
  Potency: inactive

## Oc1ccc([C@H]2CNCc3c2ccc(O)c3O)cc1O
[4]
  Potency: inactive
[1]
  Potency: 8.71 µM (active)
[2]
  Potency: inactive
[3]
  activity change, negative = inhibition: 1.13%
[5]
  Potency: 18.3 µM (active)

## CCC(=O)OC1(c2ccccc2)CCN(C)CC1
[4]
  Potency: 37.5 µM (active)
[1]
  Potency: inactive

## O=C(CCCN1CCC(n2c(=O)[nH]c3ccccc32)CC1)c1ccc(F)cc1
[4]
  Potency: 6.92 µM (active)
[2]
  Potency: inactive
[3]
  Potency: inactive

## CN(Cc1cc(Br)cc(Br)c1N)C1CCCCC1
[2]
  Potency: inactive

## CCN(CC)C(C)C(=O)c1ccccc1 (stereo not drawn)
[4]
  Potency: inactive
[1]
  Potency: inactive

## ClCc1cccc(Cl)c1
[4]
  Potency: 20.4 µM (active)
[1]
  Potency: inactive

## C=C1C(=C/C=C2\CCC[C@]3(C)[C@@H]([C@H](C)/C=C/[C@@H](O)C4CC4)CC[C@@H]23)C[C@@H](O)C[C@@H]1O
[2]
  Potency: inactive

## O=C1NCCN1CCN1CCC(c2cn(-c3ccc(F)cc3)c3ccc(Cl)cc23)CC1
[2]
  Potency: 28.2 µM (active)

## CC(=O)OC1(c2ccccc2)CCN(CCc2ccccc2)CC1
[6]
  Potency: inactive

## CC[C@H]1C[C@H]2[C@@H]3CCC4=CC(=O)CC[C@@H]4[C@H]3CC[C@]2(C)[C@H]1O
[4]
  Potency: inactive
[3]
  Potency: inactive

## Sc1ccccc1Cl
[4]
  Potency: inactive
[1]
  Potency: inactive

## COc1cc(CC(C)N)c(OC)cc1Br (stereo not drawn)
[4]
  Potency: 29.2 µM (active)

## CCOC(=O)C(c1c(O)c2ccccc2oc1=O)c1c(O)c2ccccc2oc1=O
[4]
  Potency: inactive
[1]
  Potency: 3.09 µM (active)
